# Assay outcomes (PubChem BioAssay)
# Rows were chosen to be rich in hits. Some 21% of all compounds tested hit in one or more screens of this group.
# ClpP mod: qHTS Assay for Activators of ClpP | purified B. subtilis ClpP, FRET peptide cleavage, 20 min | AID 651965, 2013 | actives 1.9% (n = 340,000) | Potency, µM (highest dose often 57.5 µM), without a hit: top-dose activity change, negative = active; active = well fitted falling curve with a large enough effect; inconclusive = small, poorly fitted or top-dose-only effect; inactive = no such curve, though single readings can be large or run the other way; note: potency is the fitted concentration of half-maximal effect; the source files actives as falling curves though it sought activators and does not explain the sign; nearly all actives have a fitted effect of over 65% in size
# Target sequence (P80244 whole entry, looked up): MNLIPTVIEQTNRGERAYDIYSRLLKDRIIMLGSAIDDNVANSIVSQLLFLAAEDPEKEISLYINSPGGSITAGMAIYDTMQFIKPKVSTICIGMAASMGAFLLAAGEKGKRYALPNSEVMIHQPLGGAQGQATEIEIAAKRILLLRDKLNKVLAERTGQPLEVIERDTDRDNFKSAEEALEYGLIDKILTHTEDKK
#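 ClpP 10 microg/mL final, pH 8 Tris/KCl buffer with BSA, glycerol, Tween-20; compound pinned in; FRET-FV substrate; RT 20 min; Ex320/Em430; ΔFRET vs ADEP 5.8 microM, DMSO, no enzyme.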
# TDP1 cell noCPT: qHTS for Inhibitors of human tyrosyl-DNA phosphodiesterase 1 (TDP1): qHTS in cells in absence of CPT | DT40 Tdp1-/- hTDP1 cells, no CPT, ATP luminescence, 48 h | Potency, µM (highest dose often 46.2 µM), for inactives: at the highest dose activity change, negative = growth inhibition, hits mostly inhibitors | actives 15% (n = 420,000) | AID 686978, 2013; note: potency is the fitted concentration of half-maximal effect; % is set by controls: 0 for no effect and ±100 for the full control effect; nearly all actives have a fitted effect of over 55% in size
#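 DT40 Tdp1-/-;hTDP1 cells, no CPT (DMSO vehicle only), 400 cells/well; compounds pin-transferred; ≥48 hr, 37 °C; CellTiter-Glo 30 min RT dark, luminescence read.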
# D3 ag: activates the human D3 dopamine receptor; P35462; D3R DiscoveRx beta-arrestin cells, luminescence, 90 min; max activation, %; actives 0.58% (n = 410,000); AID 652048; in the data active = max activation above about 30%; note: 0% is about no effect
#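 Agonist-mode cell screen: cells plated at 1500/well and incubated overnight at 37 °C, then exposed to library compounds for 90 min at 37 °C. Detection reagent was added for 30–60 min at room temperature, and luminescence was read.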
# IL1B secr inh: inflammasome signaling inhibition, IL-1 beta readout. THP-1 LPS/ATP IL-1B secretion, AlphaLISA, 16 h; stronger effect = lower value. activity change, % at 57.5 µM. actives 4.7% (n = 360,000); in the data active = activity change below about -50%; inconclusive = mostly about -30% to -49%; note: % is set by controls: 0 for no effect and ±100 for the full control effect
#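 THP-1 cells pretreated 1 hr with compounds (up to 57.5 uM final), then stimulated with LPS (250 ng/mL final) plus ATP (1.25 mM final); secreted IL-1B measured by AlphaLISA after 16 hr, decreased signal indicating inhibition.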
# DT40 TDP1 CPT: DT40-hTDP1 cell growth loss with CPT; chicken DT40 Tdp1-/-;hTDP1 cells + 20 nM CPT, ATP luminescence, 48 h; actives 12% (n = 420,000); AID 686979; Potency, µM (highest dose often 46.2 µM), for the others: top-dose activity change, negative = growth inhibition, hits mostly inhibitors; note: potency is the fitted concentration of half-maximal effect; % is set by controls: 0 for no effect and ±100 for the full control effect; nearly all actives have a fitted effect of over 55% in size
#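 Chicken DT40 Tdp1-/- cells stably complemented with human TDP1 were seeded at 400 cells/well in medium containing 20 nM camptothecin, exposed to pin-transferred compounds, and grown at 37 °C for at least 48 hr. Viability was read as ATP luminescence.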
# DRD3 antagonist: blocks the human D3 dopamine receptor | P35462 | D3R cells, DiscoveRx beta-arrestin luminescence, antagonist mode; stronger effect = lower value | max response, negative = inhibition, % | actives 2.5% (n = 360,000); in the data active = max response below about -50%; inconclusive = no clear call, values can overlap the other calls; note: % is set by controls: 0 for no effect and ±100 for the full control effect
#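 Cells expressing the human receptor were seeded at 1500 cells/well, incubated overnight at 37 degrees C in 5% CO2, then exposed to library compounds with dopamine controls for 90 minutes at 37 degrees C before luminescent detection.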
# Starred values were filed as active, the others as inactive; ? = inconclusive; . = no result given; [ ] = another dose, or the depositor's remark. Unless noted, calls come from the whole dose curve; as a rule, active = well fitted inhibition curve with a large enough effect; inconclusive = small, poorly fitted or top-dose-only effect; inactive = flat fitted curve, though single readings scatter.
SMILES,ClpP mod,TDP1 cell noCPT,D3 ag,IL1B secr inh,DT40 TDP1 CPT,DRD3 antagonist
Cc1cccc(C)c1-n1nnnc1C(c1ccnc2ccccc12)N1CCOCC1 (centres undefined),0%,-25%,1,3,-5%,3
COc1cc2cc(CCCOC(=O)c3cccc(Br)c3)oc(=O)c2cc1OC,-6%,-1%,10,7,0%,30
CCCCCCSc1ccc(-c2nc3ccc(C)cn3c2NCCCC)cc1OC,4%,9.2µM*,4,-24,12µM*,5
COc1ccc2nc(N3C(=O)/C(=C/c4ccc(Cl)cc4)NC3=S)sc2c1,1%,21µM*,-3,22,?,8
CC1(C(=O)NCc2ccco2)Cc2c(-c3ccccc3)ccnc2O1 (centres undefined),-4%,2.3µM*,-7,56,2.6µM*,-58*
CCOC(=O)C1CCCN(C(=O)Cn2nc(C)n3nc(-c4ccccc4)cc3c2=O)C1 (centres undefined),-3%,?,1,12,15µM*,8
COCCNC(=O)CCSc1nc(-c2ccc3c(c2)OCO3)cc(C(F)(F)F)n1,-4%,.,4,.,.,.
O=S(=O)(NCC(c1ccco1)N1CCN(c2ccc(F)cc2)CC1)c1cc(F)ccc1F (centres undefined),-5%,16µM*,-10,.,18µM*,.
CC(C)Cn1c(-c2ccccc2Cl)nc2ccccc21,0%,16µM*,6,.,?,.
COc1ccc(-c2coc3c(C(=O)NCCc4ccccc4)cccc23)c(C)c1,-22%,16µM*,2,-28,16µM*,-14
Cc1ccc(NC(=O)/C(C#N)=C/c2cccs2)c(C)c1,1%,-9%,16,-11,-3%,32
CC12CCC3c4ccc(O)cc4CCC3C1CC(=NO)C2O (centres undefined),-2%,?,0,29,-25%,-20
CCc1cccc(C)c1NC(=O)CN1CCN(Cc2ccccc2Cl)S1(=O)=O,2%,26µM*,-15,.,?,.
Cc1ccc(CNc2oc(-c3ccc(COc4ccc(Cl)cc4)o3)nc2C#N)cc1,?,?,5,.,-11%,.
CCOC(=O)c1sc2nc(C)nc(SC(C)C(=O)N(C)c3ccccc3)c2c1C (centres undefined),-12%,?,6,-14,?,76
COc1ccccc1/C=N\NC(=O)c1c(C)nc2ccc(Cl)cn12,-13%,-22%,10,19,1%,2
O=C(COC(=O)CN1C(=O)NC2(CCCC2)C1=O)Nc1c(Cl)cccc1C(F)(F)F,0%,14%,3,5,1%,8
COc1ccc(Br)cc1S(=O)(=O)NCc1ccccc1,2%,-13%,4,-19,-5%,4
COC(=O)c1cc2c(ccn2-c2ccc(F)cc2)n1CC(=O)C(C)(C)C,25µM*,?,1,-11,?,0
O=C1NC(=Nc2ccc(O)cc2)S/C1=C/c1ccco1,.,18µM*,7,19,?,0
Cc1ccc(-c2nc(C)sc2CC(=O)OCC(=O)Nc2ccc(F)c(Cl)c2)cc1,4%,-8%,0,9,-3%,0
COc1ccc(CNc2ncc(-c3ccccc3)n2C)c(OC)c1OC,-17%,15µM*,2,16,?,1
